# From PubChem BioAssay
# M1 antag – M1 muscarinic receptor (rat) antagonism; P08482; 64,000 compounds, 3.4% hits; B-score at 10 µM; AID 628; CHO-M1 cells, Fluo-4 calcium, ACh EC80 antagonist mode; active compounds read low;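 active = calcium fluorescence response, raw or row-and-column corrected B-score, differing from the plate sample mean either way at a set confidence level, mostly lower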
# Htt clearance – compounds clearing mutant huntingtin protein; HeLa Exon1htt(103Q)mCFP, aggregate imaging; zero = plate's median compound well; inhibition, % at 1.5 µM; 47,000 compounds, 0.42% hits;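 active = inhibition of aggregate fluorescence above about 70%, also judged a hit by eye on the cell image, limit read from the data, passing the limit was not always enough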;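 also: cells exposed to compound for three days before fixation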
# D1 allo mod – D1 dopamine receptor (human) allosteric modulation. P21728. HEK293 D1, CRE-luciferase, dopamine EC30 potentiation; actives deviate in either direction. B-score at 10 µM. 58,000 compounds, 5.9% hits. AID 641;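 active = luminescence count or its row- and column-corrected plate score outside the 99.7% band of the plate's sample wells, on either side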
# Target sequence (P21728 whole entry, looked up): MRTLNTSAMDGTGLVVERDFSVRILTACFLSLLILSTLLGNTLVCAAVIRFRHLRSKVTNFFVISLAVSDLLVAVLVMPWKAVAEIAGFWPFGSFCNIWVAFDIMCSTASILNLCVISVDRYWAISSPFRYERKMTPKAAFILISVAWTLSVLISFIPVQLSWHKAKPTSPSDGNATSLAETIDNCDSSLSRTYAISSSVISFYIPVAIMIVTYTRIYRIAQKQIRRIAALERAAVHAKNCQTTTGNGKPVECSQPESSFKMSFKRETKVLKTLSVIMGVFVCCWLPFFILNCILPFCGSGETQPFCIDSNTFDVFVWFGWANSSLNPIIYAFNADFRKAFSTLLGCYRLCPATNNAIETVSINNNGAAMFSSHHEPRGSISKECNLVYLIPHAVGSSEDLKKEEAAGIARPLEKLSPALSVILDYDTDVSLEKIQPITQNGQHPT
# M1 ag – activates the M1 muscarinic receptor; 64,000 compounds, 3% hits; B-score at 10 µM; AID 626; CHO-M1 cells, Fluo-4 calcium fluorescence, agonist mode; active compounds read high;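 active = fluorescence rise, raw or as B-score row- and column-corrected plate score, outside the 99.7% band of its plate's samples, either direction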
# D1 PAM confirm – D1 receptor (human) allosteric modulation, confirmed | luminescence at 10 µM | 2,200 compounds, 88% hits | AID 642 | HEK293 D1 CRE-luciferase, dopamine EC30 potentiation; active compounds read high | shares compounds with D1 allo mod;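 active = luminescence in either of two replicates above the same-plate mean plus 3 SD of the low-dose dopamine control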
# D1 ag no DA – activates D1 CRE-luciferase signal without dopamine present; shares compounds with D1 allo mod; HEK293 D1 CRE-luciferase, luminescence, no dopamine; active compounds read high; luminescence at 10 µM; 1,900 compounds, 0.8% hits; AID 646; in the data active = luminescence above about 3900
# Isoprot counter – alters isoproterenol CRE-luciferase response in HEK293 cells; shares compounds with D1 allo mod; HEK293 D1 CRE-luciferase, isoproterenol EC30 counter-screen; active compounds read high; luminescence at 10 µM; 2,200 compounds, 63% hits; AID 647;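 active = luminescence in either replicate above plate mean of wells with a partly effective reference agonist dose plus 3 SD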;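 also: isoproterenol raises cAMP through native beta-adrenoceptor Gs so signal bypasses D1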
# Active calls of the source: *; x = not tested or not shown. An excerpt weighted towards active compounds, which were near 9.1% of everything screened.
SMILES,M1 antag,Htt clearance,D1 allo mod,M1 ag,D1 PAM confirm,D1 ag no DA,Isoprot counter
COc1ccc(NC(=O)C2CCCN2c2ccc(OC)c(OC)c2)cc1OC (configuration not stated),0.299,x,6.04*,0.0421,15612*,1544,4296*
Cc1nc(N2CCOCC2)c2cc(-c3ccccc3)sc2n1,-0.863,x,7.92*,1.39,14040*,1460,7264*
COC(=O)c1ccc(OC)c(CSc2nnc(COc3cccc(C)c3)o2)c1,0.144,x,0.125,0.313,x,x,x
CCOC(=O)c1nn(-c2ccccc2)c(C#N)c1NC(=O)c1nn(CC)cc1Br,0.36,21.4,4.28*,0.582,8684*,x,2864*
COc1ccc(-c2nnc3sc(C(C)N4C(=O)c5ccccc5C4=O)nn23)cc1 (configuration not stated),-0.0323,-0.3,9.32*,0.993,10292*,1588,5324*
COc1cccc(-c2nn3c(-c4cc(C)[nH]n4)nnc3s2)c1,-0.415,62.2,3.43*,1.02,6292*,2016,2620
CC(C)C1Cc2c(C#N)c(N)n(C)c(=S)c2CO1 (configuration not stated),0.463,x,9.78*,0.823,11952*,1676,3308*
COc1ccc(C2C(C(=O)Nc3ccccc3)=C(C)Nc3nc(CCCO)nn32)cc1 (configuration not stated),-0.035,x,-0.702,0.15,x,x,x
C=CCn1c(SCc2ccc(Cl)cc2)nc2c1c(=O)[nH]c(=O)n2C,0.0116,x,2.92*,0.565,8180*,1824,3348*
O=S(=O)(Nc1nc2ccccc2nc1NCC1CCCO1)c1cccs1 (configuration not stated),0.15,46.3,8.63*,-0.242,15576*,2020,3696*
CCCN1C(=O)c2ccccc2NC1c1ccc(OC)cc1OC (configuration not stated),0.0208,35.7,0.124,0.718,x,x,x
Nc1nc(N2CCOCC2)cc(=O)[nH]1,x,34.4,x,x,x,x,x
COc1ccc(-c2csc(N(CC3CCCO3)C(=O)c3cccs3)n2)cc1 (configuration not stated),0.288,-6.8,-0.0417,-0.362,x,x,x
CC(=O)NC1C(=O)N=C(SCc2ccccc2)NC1=O (configuration not stated),x,-1.7,0.00455,x,x,x,x
CCc1nc(N)c(C#N)c(-c2ccncc2)c1C,-0.0904,x,4.35*,0.26,15468*,1728,3044
COc1ccc(-c2nn3c(C4CCCCC4)nnc3s2)cc1OC,0.0256,13.1,x,0.978,x,x,x
O=C(NCCCN1CCC(Cc2ccccc2)CC1)C1CCC(=O)N1C1CCCC1 (configuration not stated),-1.25,x,-1.09,0.313,x,x,x
CCn1c(CC(C)C)n[nH]c1=S,0.0243,x,0.891,-0.224,x,x,x
COc1ccc(CC(=O)N2CCOCC2)cc1OC,-0.251,10.2,-0.455,-0.00893,x,x,x
c1ccc2c(c1)oc1c(Nc3ccc4c(c3)OCO4)ncnc12,0.191,-53.5,3.08*,0.499,6592*,x,2980*
O=C(CN1CCOCC1)NCC12CC3CC(CC(C3)C1)C2,0.68,-7.9,1.49,-0.271,x,x,x
O=C(Nc1nc(=O)c2ccccc2s1)c1ccc(F)cc1,x,-34.2,x,x,x,x,x
COc1ccc(Nc2oc(-c3cccs3)nc2C#N)cc1,0.381,-12.3,8.11*,-0.431,16196*,1612,4256*
CCCC(O)(CCN1CCCCC1)c1ccc(OCC)cc1 (configuration not stated),x,-17.8,x,x,x,x,x
Cc1ccc(-c2nn(C)c(=O)c3ccccc23)cc1S(=O)(=O)N1CCCC1,0.543,-402.9,0.477,0.137,x,x,x
CC(=O)NC1Sc2ccccc2N=C1c1ccccc1 (configuration not stated),0.691,-36.8,6.13*,0.744,7472*,x,2900
CCOC(=O)C(Sc1nnc2c3ccccc3n(CC)c2n1)C(=O)OCC,-0.435,x,5.15*,0.0521,11136*,1560,3800*
CC(C)(C)c1[nH]nc2c1C(c1ccncc1)C(C#N)=C(N)O2 (configuration not stated),1.32,-36.2,0.882,1.14,x,x,x
COc1ccc(-c2cc(C(=O)N3CCc4ccccc4C3)no2)cc1OC,-1.27,41.7,4.63*,-0.699,10752*,1528,3948*
CCn1c2ccccc2c2cc(NC(=O)CSc3nnc(-c4ccc(OC)c(OC)c4)n3N)ccc21,x,-63.7,x,x,x,x,x
